Screening data (PubChem BioAssay)
Only some compounds are listed: those with a hit (about 2.4% of all), similar ones and a draw of the others.
MBD2 DNA inh: inhibitors of human MBD2 binding to methylated oligonucleotide | inhibition, % at 4.4 µM | 370,000 compounds, 0.31% hits | AID 686964 | TR-FRET | Q9UBB5; in the data active = inhibition above about 13%
Target sequence (Q9UBB5 whole entry, looked up): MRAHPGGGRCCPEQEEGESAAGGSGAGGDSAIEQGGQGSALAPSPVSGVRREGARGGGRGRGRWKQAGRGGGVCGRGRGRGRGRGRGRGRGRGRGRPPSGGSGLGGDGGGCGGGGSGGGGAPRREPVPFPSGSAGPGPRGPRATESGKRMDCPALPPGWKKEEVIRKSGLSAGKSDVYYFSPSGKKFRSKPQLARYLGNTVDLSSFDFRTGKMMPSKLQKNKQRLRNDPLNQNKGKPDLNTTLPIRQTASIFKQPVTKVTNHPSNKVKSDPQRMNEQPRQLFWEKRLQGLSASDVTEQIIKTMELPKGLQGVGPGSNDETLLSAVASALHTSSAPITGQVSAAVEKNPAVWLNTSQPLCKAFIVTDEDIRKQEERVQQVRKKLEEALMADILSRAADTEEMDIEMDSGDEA
UHRF1 MBD2 ctr: human UHRF1 methylated DNA binding inhibitors; UHRF1 binding to methylated oligo, TR-FRET; inhibition, % at 4.4 µM; 370,000 compounds, 0.75% hits; in the data active = inhibition above about 21%;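 also: UHRF1 SRA domain binding a hemimethylated CpG hairpin DNA probe; 0% = median of test compound wells and 100% = reference inhibitor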
PLC-beta3 inh: inhibitors of human phospholipase C beta3; Purified PLC-beta3, fluorogenic substrate, fluorescence; inhibition, % at 12.2 µM; 370,000 compounds, 0.18% hits; in the data active = inhibition above about 11%;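 also: 0% = median of compound wells on plate and 100% = full blocker control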
PLC-gamma1 inh: inhibitors of human phospholipase C gamma1 | AID 720700 | purified PLC-gamma1, fluorogenic substrate, fluorescence | P19174 | inhibition, % at 12.2 µM | 370,000 compounds, 0.84% hits; in the data active = inhibition above about 9.5%
LEDGF integ inh: blocks HIV-1 LEDGF/p75-dependent DNA integration; TR-FRET IN-LEDGF/p75 DNA integration, Eu/Cy5; inhibition, % at 3.7 µM; 370,000 compounds, 0.64% hits;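 active = inhibition above the screen-wide mean plus 3 SD, cut at about 13% in these data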;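 also: signal is the Cy5 over europium emission ratio at 671 and 618 nm; 0% = plate median of compound wells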
* = called active by the depositor.

SMILES | MBD2 DNA inh | UHRF1 MBD2 ctr | PLC-beta3 inh | PLC-gamma1 inh | LEDGF integ inh
Cc1ccc(NC(=O)[C@@H]2CC(=O)O[C@@H]2c2ccccc2)c(C)c1 | 1 | 0 | -1 | -3 | -2
CCN(CC)c1ccc(N=Nc2ncn[nH]2)cc1 | -24 | -27 | 12* | 3 | 0
NC(=O)CSc1nnc(-c2ccc(S(=O)(=O)N3CCCCC3)cc2)n1-c1ccccc1 | 4 | 40* | 0 | -2 | -1
OCCN(CC#CC(O)(c1ccccc1)c1cccc(F)c1)CCO (stereo not drawn) | 9 | 26* | -4 | 0 | -5
CC(C)(C)C1=Nn2c(nnc2-c2ccc(C(C)(C)C)cc2)SC1 | -3 | 1 | 0 | -1 | 4
CNC(=O)CSc1nnc(-c2cc(C)cc(C)c2)o1 | -7 | 67* | 3 | 2 | 0
Cc1ccccc1N1CCN(C2CCCN(C(=O)CCN3CCCCC3=O)C2)CC1 (stereo not drawn) | 1 | 24* | 7 | 5 | 4
CCC(=O)N(CCC(Cc1ccccc1)c1ccc2c(c1)OCO2)Cc1ccccc1F (stereo not drawn) | 3 | 25* | 6 | 7 | 1
Cc1ccc(O)c(C(C)c2c[nH]c3ccccc23)c1 (stereo not drawn) | 1 | 0 | -1 | -1 | -2
CCCCCn1c(=O)[nH]c2cc(C(=O)NCc3ccc4c(c3)OCO4)ccc2c1=O | 2 | 30* | -1 | 1 | -2
CCOC(=O)N1C(=O)C[C@](Sc2ccc(OC)cc2)(C(=O)N2CCN(c3ncccn3)CC2)[C@H]1c1ccc(OC)cc1 | 2 | 0 | -2 | -3 | -1
COCCN1C(=O)COc2ccccc2C1C(=O)Nc1c(C)cccc1C (stereo not drawn) | 6 | 21* | 2 | -1 | 0
CN(C(=O)[C@@H](C1CC1)[C@@H](O)c1ccc2ccccc2c1)c1ccccc1 | -9 | -2 | 0 | 10* | 4
Cc1ccc(N2CC(C(=O)OCC(=O)Nc3cccc(Cl)c3C)CC2=O)cc1 (stereo not drawn) | 5 | 90* | -16 | 0 | -1
CC(C)C(OC(=O)c1ccco1)C(=O)NCc1ccco1 (stereo not drawn) | 3 | 33* | -2 | 0 | -3
COC(=O)[C@]12C[C@H](CC(=O)NCCCN3CCCC3=O)C(=O)N(Cc3ccco3)C1=C[C@H](C(C)C)O[C@@H]2C1CC1 | 3 | -3 | 0 | -1 | -2
C[C@@H]1OC(C2CCCCC2)N(C)[C@H]2C[C@H]3c4[nH]c5cccc(-c6cccc(F)c6)c5c4CCN3C(=O)[C@@H]12 (stereo partly drawn) | -2 | -7 | -234 | -184 | 6
COc1ccc(C(c2c(C)n(C)n(-c3ccccc3)c2=O)c2c(C)n(C)n(-c3ccccc3)c2=O)cc1OC | -5 | 2 | -9 | 1 | 3
COc1ccc(-n2c(C)cc(C(=O)CN3C(=O)c4ccccc4C3=O)c2C)cc1 | -2 | 4 | 3 | 5 | 0
Clc1cccc(Cc2c(C3CCCCC3)nc3c4ccccc4ccn23)c1 | 3 | 24* | -13 | -5 | 6
CCC(C)(C)n1nnnc1CN1CCN(c2ccc(OC)cc2)CC1 | -1 | 22* | 1 | 0 | 1
CSc1ccccc1NC(=O)CN(C)C(=O)CCc1c[nH]c2ccccc12 | 5 | 21* | -8 | 3 | -5
CCN(CC)CC(O)COc1ccc2c(c1)c(C(C)=O)c(C)n2-c1ccccc1 (stereo not drawn) | -1 | 2 | -22 | -13 | -1
CC(C)C[C@H](NC1(C(=O)NC2CCCCC2)CCN(C)CC1)C(=O)NCC(c1ccccc1)c1ccccc1 | 3 | 2 | 4 | 5 | 2
CCn1c(=O)n2n(c1=O)[C@]1(C=C(C)C2)CN(Cc2ccc(OC)cc2OC)C(NC(=O)c2ccccc2)=N1 | 3 | 3 | 0 | 3 | 3
SMILES | MBD2 DNA inh | UHRF1 MBD2 ctr | PLC-beta3 inh | PLC-gamma1 inh | LEDGF integ inh
O=C(COc1ccc(F)cc1)Nc1nnc(S(=O)(=O)N2CCCC2)s1 | 0 | 37* | 0 | -1 | -5
Nc1nc(Cn2nnc(-c3ccccc3F)n2)nc(N2CCOCC2)n1 | -3 | -1 | 3 | -1 | 1
COc1ccc(NS(=O)(=O)c2cc(NC(=O)CCc3ccccc3)ccc2N2CCOCC2)cc1 | 6 | 31* | -4 | 5 | -1
N#CCC(=O)Nc1ccc(C(=O)Nc2cccc(S(=O)(=O)N3CCCC3)c2)cc1 | 2 | 69* | -13 | -15 | 1
COCCCNC(=O)C[C@@H]1C(=O)N(CCc2ccc(Cl)cc2)C2=CCCCC[C@]21C(=O)OC | 5 | 1 | -1 | 4 | -1
COC(=O)C1CN(Cc2ccc(F)cc2)CCS(=O)(=O)N1Cc1ccc(C)cc1 (stereo not drawn) | -6 | 0 | 3 | -1 | 3
CCCCCCSc1ccc([C@H]2N[C@@](Cc3ccccc3)(C(=O)OC)[C@H]3C(=O)N(CC)C(=O)[C@@H]23)cc1 | 1 | -2 | 5 | 3 | -1
c1ccc(CN2CCN(c3nc(-c4ccccc4)nc4ccccc34)CC2)cc1 | 7 | 21* | -5 | -5 | -1
C=CCc1ccc(OCCN2CCc3ccccc3C2)c(OC)c1 | 5 | 29* | 2 | 1 | -4
COc1ccccc1NC(=O)O[C@@H]1CC[C@@]23CCCN2C(=O)CCC[C@H]3C1 | 9 | 1 | -3 | -1 | 1
COc1ccc(C(C(=O)N(C)C2CCCC2)N(Cc2ccc(F)cc2)C(=O)c2csc(N3CCOCC3)n2)cc1OC (stereo not drawn) | 0 | 1 | -1 | 0 | -3
COc1ccc(CC(=O)Nn2c(-c3ccccc3)nc3ccccc3c2=O)cc1 | -3 | -2 | 0 | -1 | 2
Cc1ccc(C2(c3ccc(C)cc3)CC2C(=O)Nc2ccc([N+](=O)[O-])cc2O)cc1 (stereo not drawn) | 0 | -2 | 12* | 9 | 8
Cc1cccc(N=Cc2cc3c(cc2[N+](=O)[O-])OCO3)c1 | -6 | -5 | -6 | 1 | 14*
COc1ccc(NCC(=O)N2CCCC2)cc1Cl | -3 | -1 | -1 | -2 | 53*
C=c1[nH]cc(C(C)c2c(C)n(C)c3ccccc23)/c1=C/C (stereo not drawn) | -6 | -1 | -36 | -28 | 3
C[C@H]1[C@H](NC(=O)c2ccc(Cl)cc2)CC[C@@]23CCCN2C(=O)CCC[C@@H]13 | -2 | 2 | 4 | 0 | 1
CCOC(=O)N1CCN(C(=O)C[C@H]2C[C@@]3(C(=O)OC)C(=C[C@H](C4CCCC4)O[C@@H]3C)N(Cc3cccc4ccccc34)C2=O)CC1 | -1 | 0 | 1 | 4 | 3
CCOP(=O)(OCC)C(Nc1ccc(F)cc1)c1ccccc1 (stereo not drawn) | 1 | -6 | -4 | -1 | 4
N/C(=N\N=C\c1ccc(O)cc1)c1nonc1N | 2 | -1 | 9 | 11* | 3
CNc1ccccc1/C(O)=C(\C#N)C(=O)NCc1cccc2ccccc12 | -2 | -1 | -6 | -5 | 1
C#CCn1c2ccccc2c2nc3ccccc3nc21 | 0 | 23* | -146 | -93 | -2
CCC[C@H]1[C@@H](NCc2cccs2)CC[C@@]23CCCN2C(=O)CCC[C@@H]13 | -5 | -1 | 2 | 3 | 4
O=C(O)c1cccc(N2C(=O)/C(=C/c3ccc(SCc4ccc(Cl)cc4)o3)SC2=S)c1 | 40* | 89* | -4 | 32* | 60*
COC(=O)c1ccc(Cn2cnc3c(cnn3-c3ccc(Cl)cc3)c2=O)o1 | -4 | 32* | 2 | 5 | -3
